Measurements as given in PubChem BioAssay AID1159580 (chemical genetic matrix, 2015).
The campaign covered roughly 5,500 compounds. About 2,000 (36%) were called active. Not shown: some 18% with an inconclusive outcome. Cut-off read from the data, not from the text of the source: active = normalized growth mostly below about 0.91 (no sharp cut-off); inconclusive = no clear call, values can overlap the other calls; inactive = mostly above about 0.92. Some of the results follow.

Assay: chemical genetic growth profiling, strain panel (AID 1159580);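 note: tested at 20 µM; growth read once vehicle control cultures reached saturation at 30 °C; 1 = growth at the plate median or of vehicle wells; lower values mean less growth of the strain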
Settings: S. cerevisiae deletion strains, growth OD

Measured: normalized growth

CCn1cnc2c(Nc3cccc(Cl)c3)nc(N[C@@H]3CCCC[C@@H]3N)nc21
inactive: locus YAL013W, strain DEP1, hits give low values 0.985 | locus YAL040C, strain CLN3, hits give low values 1.02 | locus YCL061C, strain MRC1 (second series), hits give low values 0.998 | locus YDR363W, strain ESC2, hits give low values 0.993 | locus YER002W, strain NOP16, hits give low values 1.03 | locus YGR078C, strain PAC10, hits give low values 1.01 | locus YGR229C, strain SMI1, hits give low values 0.993 | locus YMR263W, strain SAP30, hits give low values 1 | locus YNL175C, strain NOP13, hits give low values 1.08 | locus YNL224C, strain SQS1, hits give low values 1.04 | locus YOR083W, strain WHI5 (second series), hits give low values 0.991 | locus YPL241C, strain CIN2, hits give low values 1.01
